The labels stand for the following.
T1: RBFOX1 RRM (Homo sapiens, UniProt Q9NWB1 109-208)
T1 sequence: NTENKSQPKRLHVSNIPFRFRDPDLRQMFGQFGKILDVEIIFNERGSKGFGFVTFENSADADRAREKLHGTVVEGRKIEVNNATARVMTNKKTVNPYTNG

B1: AACAGAA (DNA:RNA)
RNA: GGGAGACCGGAAUUCAGAUUGUCCAACAGAAUUAAAUCCCGUCGUAGCCACCA
DNA 1: CAATCTGAATTCCGGTCTCCC
DNA 2: TGGTGGCTACGACGGGATT
B2: AAACGGU (DNA:RNA)
RNA: B1 RNA with C27A, A28C, A30G, A31U
DNA 1: CAATCTGAATTCCGGTCTCCC
DNA 2: TGGTGGCTACGACGGGATT
B3: UGAAUGA (DNA:RNA)
RNA: B1 RNA with A25U, A26G, C27A, G29U, A30G
DNA 1: CAATCTGAATTCCGGTCTCCC
DNA 2: TGGTGGCTACGACGGGATT
B4: GGAAUGC (DNA:RNA)
RNA: B1 RNA with A25G, A26G, C27A, G29U, A30G, A31C
DNA 1: CAATCTGAATTCCGGTCTCCC
DNA 2: TGGTGGCTACGACGGGATT
B5: AGGCUUG (DNA:RNA)
RNA: B1 RNA with A26G, C27G, A28C, G29U, A30U, A31G
DNA 1: CAATCTGAATTCCGGTCTCCC
DNA 2: TGGTGGCTACGACGGGATT
B6: ACCAGGC (DNA:RNA)
RNA: B1 RNA with A26C, A30G, A31C
DNA 1: CAATCTGAATTCCGGTCTCCC
DNA 2: TGGTGGCTACGACGGGATT
B7: CCGUUGC (DNA:RNA)
RNA: GGGAGACCGGAAUUCAGAUUGUCCCCGUUGCUUAAAUCCCGUCGUAGCCACCA
DNA 1: CAATCTGAATTCCGGTCTCCC
DNA 2: TGGTGGCTACGACGGGATT
B8: GAAAUGC (DNA:RNA)
RNA: B7 RNA with C25G, C26A, G27A, U28A
DNA 1: CAATCTGAATTCCGGTCTCCC
DNA 2: TGGTGGCTACGACGGGATT
B9: GUAAUGC (DNA:RNA)
RNA: B7 RNA with C25G, C26U, G27A, U28A
DNA 1: CAATCTGAATTCCGGTCTCCC
DNA 2: TGGTGGCTACGACGGGATT
B10: UGAUGAA (DNA:RNA)
RNA: B1 RNA with A25U, A26G, C27A, A28U
DNA 1: CAATCTGAATTCCGGTCTCCC
DNA 2: TGGTGGCTACGACGGGATT
B11: CUGAUGA (DNA:RNA)
RNA: B7 RNA with C26U, U28A, C31A
DNA 1: CAATCTGAATTCCGGTCTCCC
DNA 2: TGGTGGCTACGACGGGATT
B12: GGAUUGC (DNA:RNA)
RNA: B7 RNA with C25G, C26G, G27A
DNA 1: CAATCTGAATTCCGGTCTCCC
DNA 2: TGGTGGCTACGACGGGATT
B13: GUAUUGC (DNA:RNA)
RNA: B7 RNA with C25G, C26U, G27A
DNA 1: CAATCTGAATTCCGGTCTCCC
DNA 2: TGGTGGCTACGACGGGATT
B14: AGGAGGC (DNA:RNA)
RNA: B1 RNA with A26G, C27G, A30G, A31C
DNA 1: CAATCTGAATTCCGGTCTCCC
DNA 2: TGGTGGCTACGACGGGATT
B15: CCAAGUA (DNA:RNA)
RNA: B1 RNA with A25C, A26C, C27A, A30U
DNA 1: CAATCTGAATTCCGGTCTCCC
DNA 2: TGGTGGCTACGACGGGATT
B16: UGACUAA (DNA:RNA)
RNA: B1 RNA with A25U, A26G, C27A, A28C, G29U
DNA 1: CAATCTGAATTCCGGTCTCCC
DNA 2: TGGTGGCTACGACGGGATT
B17: AGAUAAC (DNA:RNA)
RNA: B1 RNA with A26G, C27A, A28U, G29A, A31C
DNA 1: CAATCTGAATTCCGGTCTCCC
DNA 2: TGGTGGCTACGACGGGATT
B18: CCAGGCC (DNA:RNA)
RNA: B7 RNA with G27A, U28G, U29G, G30C
DNA 1: CAATCTGAATTCCGGTCTCCC
DNA 2: TGGTGGCTACGACGGGATT
B19: CUGUCUG (DNA:RNA)
RNA: B7 RNA with C26U, U29C, G30U, C31G
DNA 1: CAATCTGAATTCCGGTCTCCC
DNA 2: TGGTGGCTACGACGGGATT
B20: GGAUACC (DNA:RNA)
RNA: B7 RNA with C25G, C26G, G27A, U29A, G30C
DNA 1: CAATCTGAATTCCGGTCTCCC
DNA 2: TGGTGGCTACGACGGGATT

Positions count from the first letter of the chain named. Over roughly 16,000 sequences, “ka relative to ugcaugu” has its median near 0.0091; the highest 2% begin near 0.032. The full list was thinned out, with the highest values kept by preference.

This test addresses T1, RBFOX1 RRM. The test is described as follows: EMSA; HiTS-Eq, 1 nM pool, 10 min; buffer printed only for the single-RNA assays: 10 mM Tris pH 7.5, 150 mM NaCl, 3.4 mM EDTA, 0.001% NP-40, 30 C. Particulars: tags: His6 N-terminal (pET28a); label: 5' 32P. The procedure, abridged: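 Purified wild-type or mutant RbFox RRM at increasing concentrations was equilibrated with 1 nM of 5′-radiolabelled RNA carrying 7 randomized nucleotides for 10 min in 50 µL. Unbound RNA was separated by 8% native PAGE and sequenced. Relative association constants came from read-count changes of each RNA species compared with the control reaction, normalised to the cognate motif.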
With B1, the binding signal was 0.00258 KA relative to UGCAUGU.

With B2, the binding signal was 0.0059 KA relative to UGCAUGU. For the molecule B3, the binding signal was 0.0319 KA relative to UGCAUGU.

As for B4, the binding signal is 0.0946 KA relative to UGCAUGU. Take B5: the binding signal was 0.0346 KA relative to UGCAUGU. Take B6: the binding signal was 0.00626 KA relative to UGCAUGU. Take B7: the binding signal is 0.0124 KA relative to UGCAUGU.

Regarding B8, the binding signal was 0.0136 KA relative to UGCAUGU. In the case of B9 it was 0.0131 KA relative to UGCAUGU; in that of B10, 0.0191 KA relative to UGCAUGU; in that of B11, 0.0162 KA relative to UGCAUGU. Take B12: the binding signal is 0.0376 KA relative to UGCAUGU. In the case of B13, the binding signal is 0.0151 KA relative to UGCAUGU. For B14, the binding signal is 0.0129 KA relative to UGCAUGU.

As for B15, the binding signal is 0.00123 KA relative to UGCAUGU. In the case of B16, the binding signal was 0.00904 KA relative to UGCAUGU. As for B17, the binding signal is 0.00125 KA relative to UGCAUGU. In the case of B18, the binding signal was 0.0113 KA relative to UGCAUGU.

Regarding B19, the binding signal was 0.0306 KA relative to UGCAUGU. In the case of B20, the binding signal was 0.00541 KA relative to UGCAUGU.
